Laboratory results reported in the supplement of paper PMC4206467.

system: Perkinsus marinus PRA240; assay: ATP content (proliferation) relative to DMSO control; higher = more parasite growth (less inhibition); conditions: 20 µM; 4 days
Method: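 Perkinsus marinus PRA240 trophozoites (2-5x10^6 cells/ml, 100 µl, 96-well) were exposed once to MMV Malaria Box compounds at 20 µM (0.1% DMSO) in triplicate. ATP content (ATPlite bioluminescence) was read at day 4 post-exposure and normalised to DMSO + cells control wells (100% activity). Compounds were identified by joining plate and well to the Malaria Box list.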

First: CC(C)(C)CC(C)(C)NCC(O)COc1ccc2c(c1)CCC2 (stereo not given)
Second: Cc1c(C)n(CC(O)CNC2CCCCC2C)c2ccccc12 (stereo not given)
The ATP content of the first is higher: 114% for the first, 106% for the second.

Going from `FC(F)(F)c1ccc(Nc2nnnc3ccccc23)cc1` to `OCCNc1nc(Nc2ccc(Cl)c(Cl)c2)nc2ccccc12`, the ATP content falls from 44% to 28.8%.

Going from `Cc1cc(NC(=O)c2cccc(C(F)(F)F)c2)n(-c2nc(-c3ccc4c(c3)OCO4)cs2)n1` to `COc1ccc(-c2nonc2NC(=O)c2cccc(Cl)c2)cc1OC`, the ATP content falls from 144% to 135%.

First: C=C(C)CCC(C)N1CCC(N2CCC(C(=O)NCCc3ccccc3)CC2)CC1 (stereo not given)
Second: CCN(Cc1ccccc1)C1CCN(Cc2cc(Br)ccc2O)CC1
The ATP content of the first is lower: 90% for the first, 171% for the second.

First: COc1ccc(CCN2CCC(CN(C)Cc3cnn(-c4ccccc4)c3)CC2)cc1
Second: COc1ccc(CCn2c(=N)c(C(=O)NCc3cccnc3)cc3c(=O)n4cccc(C)c4nc32)cc1
The ATP content of the first is lower: 110% for the first, 140% for the second.

Compared with `CCOC(=O)c1cnc2c(C)cccc2c1Nc1ccc(C(C)=O)cc1`, `CCOC(=O)c1cnc2ccc(OC)cc2c1Nc1ccc(N2CCN(C)CC2)cc1` is lower in ATP content: 122% for the first, 106% for the second.

First: CN(C)CCCNCc1ccc(-c2ccc(F)c(Cl)c2)o1
Second: O=C(Nc1ccc(F)c(Cl)c1)Nc1ccc(Cl)c(Cl)c1
The ATP content of the first is higher: 123% for the first, 46.8% for the second.

Going from `CCOc1ccc(Nc2c3ccccc3nc3ccccc23)cc1` to `CCOc1ccc2nc(C)cc(Nc3ccc(Br)cc3)c2c1`, the ATP content falls from 159% to 3.75%.

First: Cc1ccc(NC(=O)Nc2cccc(Cl)c2)cc1F
Second: Cc1ccc(F)cc1NC(=O)c1cc(Cl)ccc1Nc1ccccc1
The ATP content of the first is lower: 85% for the first, 113% for the second.

First: Cc1nc2ccccc2c(O)c1CC=C(Cl)Cl
Second: CCCc1c(C)nc2ccc(Br)cc2c1O
The ATP content of the first is lower: 50.4% for the first, 58.8% for the second.

First: CC(C)CNC(=O)c1c(N)n(CCc2ccccc2F)c2nc3ccccc3nc12
Second: CC(C)CCNCC(O)Cn1c2ccccc2c2ccccc21 (stereo not given)
The ATP content of the first is lower: 90.4% for the first, 140% for the second.

Compared with `CC(=O)Nc1nnc(SCc2c(C)cc(C(C)(C)C)cc2C)s1`, `COc1cc(OC)cc(N2C(=O)N(Cc3ccc(C(C)(C)C)cc3)c3ccccc3S2(=O)=O)c1` is higher in ATP content: 84.2% for the first, 130% for the second.

First: N=c1n(CCN2CCCCC2)c2ccccc2n1CC(O)c1cccc(Br)c1 (stereo not given)
Second: Oc1c2c(nc3cc(-c4ccccc4)nn13)CCCC2
The ATP content of the first is higher: 116% for the first, 47.5% for the second.

Going from `c1ccc(-c2ccc(-c3nc4ccccc4[nH]3)cc2)cc1` to `CC(C)(C)C(=O)Nc1ccc(C(=O)Nc2cccc(-c3nc4ccccc4[nH]3)c2)cc1`, the ATP content rises from 16.5% to 67.7%.

Going from `CCn1c2c(c(=N)c3c1CCC3)CCCC2` to `CCCn1c(=N)c(C(=O)NC2CCCCC2)cc2c(=O)n3cccc(C)c3nc21`, the ATP content falls from 96.7% to 64.4%.

Compared with `CN(C)c1ccc(N2C(N)=NC(N)=NC2(C)C)cc1`, `COc1cccc(Nc2nc(NCCO)c3ccccc3n2)c1` is lower in ATP content: 114% for the first, 77.5% for the second.

Compared with `O=C(Nc1ccc(N2CCN(Cc3ccccc3)CC2)cc1)c1cccs1`, `Cc1sc(NC(=O)c2ccccc2)c(C(c2cccs2)N2CCN(c3ccccc3)CC2)c1C` (stereo not given) is higher in ATP content: 86.8% for the first, 97.8% for the second.

Going from `COc1ccc(C(=O)Nc2ccc(Cl)cc2C(=O)Nc2ccncc2)cc1` to `Cc1c(C)n(Cc2ccc(F)cc2)c2ccc(C(=O)NCc3ccco3)cc12`, the ATP content rises from 106% to 111%.

First: O=C(CCl)NCCOc1ccc(Cl)cc1Cl
Second: Clc1ccc2c(N3CCCC3)ccnc2c1
The ATP content of the first is higher: 99.9% for the first, 91% for the second.

First: CCOc1ccccc1CNC(=O)C1c2ccccc2C(=O)N(CC(C)C)C1c1cccs1 (stereo not given)
Second: CCOc1cccc2sc(N(Cc3cccnc3)C(=O)C3CCCCC3)nc12
The ATP content of the first is lower: 78.8% for the first, 79.5% for the second.
